Reference: PubChem BioAssay (NCATS)
Where “and” joins values, the source holds several entries; their conditions need not be identical. Equal entries are not always repeated. Unmarked numbers belong to inactive results. Inconclusive results are not listed. Calls of active or inactive are those of the source. The call rests on the fitted dose curve; in most records, active means well fitted curve in the direction sought with a large enough effect; inconclusive means small, poorly fitted or top-dose-only effect, or another doubt; inactive means no such curve, though single readings can be large; an effect the other way counts as inactive or inconclusive.

Columns and labels:
[1] = target: Cytochrome P450 2C9 (Homo sapiens) (UniProt P11712); assay: qHTS Assay for Inhibitors and Substrates of Cytochrome P450 2C9 (AID 883); further: nearly all actives have a fitted effect of over 60% in size; further: potency means the concentration at half of the fitted maximal effect; on activity change, negative = inhibition: on the % scale 0 is the no-effect control and ±100 the full control effect
Procedure, shortened: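 Turnover of Luciferin-H (100uM, KM) by 10nM human CYP2C9 was measured over 60 min at 37C with NADPH regeneration; inhibitors and some substrates reduce luminescence. Data normalized to sulphaphenazole 57uM.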

[2] = target: Cytochrome P450 3A4 (Homo sapiens) (UniProt P08684); assay: qHTS Assay for Inhibitors and Substrates of Cytochrome P450 3A4 (AID 884); further: nearly all actives have a fitted effect of over 50% in size; further: potency means the concentration at half of the fitted maximal effect; on activity change, negative = inhibition: series mostly up to about 57 µM; on the % scale 0 is the no-effect control and ±100 the full control effect
Procedure, shortened: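 20 nM human CYP3A4 with 25 uM Luciferin-PPXE (at KM) in 200 mM KPO4, preincubated 10 min with compound; NADPH regeneration started a 60 min RT reaction. Luciferin detected by luminescence, normalized to 57 uM ketoconazole as full inhibition.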

[3] = target: Cytochrome P450 3A4 (Homo sapiens) (UniProt P08684); assay: qHTS Assay for Activators of Cytochrome P450 3A4 (AID 885); further: nearly all actives have a fitted effect of over 65% in size
Procedure, shortened: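 Steps: enzyme/substrate mix dispensed; compound added, 10 min RT; NADPH regeneration solution added, 60 min RT; luciferin detection buffer stops reaction; 20 min later luminescence measured.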

[4] = target: Cytochrome P450 2D6 (Homo sapiens) (UniProt P10635); assay: qHTS Assay for Inhibitors and Substrates of Cytochrome P450 2D6 (AID 891); further: nearly all actives have a fitted effect of over 60% in size; further: potency means the concentration at half of the fitted maximal effect;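 on activity change, negative = inhibition: luciferin methyl ether substrate demethylated by CYP2D6 with NADPH regeneration; on the % scale 0 is the no-effect control and ±100 the full control effect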
Procedure, shortened: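 Human CYP2D6 (5 nM) with 30 uM Luciferin-ME EGE (at Km) in 100 mM KPO4, compound preincubated 10 min, then NADPH regeneration system for 60 min at room temperature. Luciferin read by luminescence; normalized to 1.43 uM quinidine.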

[5] = target: Cytochrome P450 2C19 (Homo sapiens) (UniProt P33261); assay: qHTS Assay for Inhibitors and Substrates of Cytochrome P450 2C19 (AID 899); further: nearly all actives have a fitted effect of over 60% in size; further: potency means the concentration at half of the fitted maximal effect
Procedure, shortened: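 Reactions contain 5nM enzyme, 10uM Luciferin-H EGE (KM) and 50mM KPO4; compound preincubates 10 min at 37C, NADPH regeneration starts turnover for 60 min. Luminescence after detection reagent gives activity.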

Cytochrome P450 3A4 (Homo sapiens), sequence (P08684 whole entry, looked up): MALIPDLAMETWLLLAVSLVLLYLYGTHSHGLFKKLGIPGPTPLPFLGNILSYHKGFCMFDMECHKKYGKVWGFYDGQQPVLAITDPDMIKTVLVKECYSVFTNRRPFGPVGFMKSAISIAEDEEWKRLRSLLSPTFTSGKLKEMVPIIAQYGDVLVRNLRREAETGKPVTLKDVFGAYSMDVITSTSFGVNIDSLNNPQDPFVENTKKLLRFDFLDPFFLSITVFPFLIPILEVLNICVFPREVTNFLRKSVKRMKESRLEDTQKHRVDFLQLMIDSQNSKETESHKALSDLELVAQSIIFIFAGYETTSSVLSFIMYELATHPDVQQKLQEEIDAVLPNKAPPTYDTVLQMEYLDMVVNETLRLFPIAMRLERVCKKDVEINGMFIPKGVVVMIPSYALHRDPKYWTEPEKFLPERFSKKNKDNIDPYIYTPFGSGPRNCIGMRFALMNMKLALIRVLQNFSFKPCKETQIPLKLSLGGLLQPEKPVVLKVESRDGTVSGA
Cytochrome P450 2C19 (Homo sapiens), sequence (P33261 whole entry, looked up): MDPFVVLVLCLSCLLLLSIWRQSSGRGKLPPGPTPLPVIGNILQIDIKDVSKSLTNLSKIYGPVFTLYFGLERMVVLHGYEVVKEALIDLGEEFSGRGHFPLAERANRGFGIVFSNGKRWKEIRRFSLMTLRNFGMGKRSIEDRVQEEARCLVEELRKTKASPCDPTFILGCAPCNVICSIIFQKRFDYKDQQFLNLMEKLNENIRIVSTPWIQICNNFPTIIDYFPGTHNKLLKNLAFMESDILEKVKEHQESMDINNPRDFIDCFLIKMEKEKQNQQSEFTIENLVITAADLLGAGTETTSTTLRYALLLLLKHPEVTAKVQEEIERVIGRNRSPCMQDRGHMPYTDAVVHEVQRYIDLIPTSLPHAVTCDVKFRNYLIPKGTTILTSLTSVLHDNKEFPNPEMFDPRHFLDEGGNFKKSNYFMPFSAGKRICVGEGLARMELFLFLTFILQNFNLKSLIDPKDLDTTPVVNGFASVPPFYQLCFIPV
Cytochrome P450 2C9 (Homo sapiens), sequence (P11712 whole entry, looked up): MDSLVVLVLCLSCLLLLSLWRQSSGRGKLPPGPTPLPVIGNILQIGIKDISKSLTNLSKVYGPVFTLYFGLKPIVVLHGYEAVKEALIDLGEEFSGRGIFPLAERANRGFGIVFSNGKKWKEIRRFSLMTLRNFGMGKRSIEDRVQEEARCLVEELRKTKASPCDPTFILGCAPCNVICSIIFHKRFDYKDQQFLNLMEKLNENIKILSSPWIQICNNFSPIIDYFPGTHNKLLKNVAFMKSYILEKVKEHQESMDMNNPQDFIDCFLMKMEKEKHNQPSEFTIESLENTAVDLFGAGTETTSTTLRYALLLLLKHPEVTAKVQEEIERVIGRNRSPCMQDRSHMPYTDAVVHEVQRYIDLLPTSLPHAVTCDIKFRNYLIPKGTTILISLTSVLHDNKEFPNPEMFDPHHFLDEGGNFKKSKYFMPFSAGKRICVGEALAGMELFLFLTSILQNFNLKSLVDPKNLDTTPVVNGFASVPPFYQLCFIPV
Cytochrome P450 2D6 (Homo sapiens), sequence (P10635 whole entry, looked up): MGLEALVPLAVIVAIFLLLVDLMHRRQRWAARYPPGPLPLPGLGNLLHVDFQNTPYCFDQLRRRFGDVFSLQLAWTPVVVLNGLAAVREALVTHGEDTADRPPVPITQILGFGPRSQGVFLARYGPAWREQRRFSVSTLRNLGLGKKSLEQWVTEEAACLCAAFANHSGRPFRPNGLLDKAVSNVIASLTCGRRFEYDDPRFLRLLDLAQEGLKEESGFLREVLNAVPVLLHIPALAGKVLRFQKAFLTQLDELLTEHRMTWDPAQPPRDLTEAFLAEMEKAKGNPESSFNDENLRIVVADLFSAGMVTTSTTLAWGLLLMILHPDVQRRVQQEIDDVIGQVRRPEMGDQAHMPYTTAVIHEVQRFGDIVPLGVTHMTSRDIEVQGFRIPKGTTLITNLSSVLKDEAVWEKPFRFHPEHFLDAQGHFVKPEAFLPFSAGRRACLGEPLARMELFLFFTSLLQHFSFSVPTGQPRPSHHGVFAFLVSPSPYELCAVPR

SMILES | Potency [1] | activity change, negative = inhibition [2] | activity change, positive = activation [3] | Potency [4] | Potency [5] | Potency [2]
COC(=O)C1=C(C)N(Cc2ccccc2)[C@]23O[C@](C(=O)OC)(C(=O)N2C1c1ccccc1)C1CCCC(=O)C13 (some centres not stated) | inactive | -22.3% [at 11.4 µM] | -50.6% [at 11.4 µM] | inactive |  | 
COC(=O)C1=C(C)N(Cc2ccccc2)C2=C3C(=O)N(C)C(=O)C3[C@@](O)(C(=O)OC)C(=O)N2C1c1ccccc1 (some centres not stated) | inactive | -21.3% [at 11.4 µM] | -32.3% [at 11.4 µM] | inactive | inactive | 
OCC1OC(/C=C\c2ccccc2)C=CC1Oc1ccc2c(c1)OCO2 (configuration not stated) | inactive |  | -105% [at 11.4 µM] | 3.98 µM (active) | 0.251 µM (active) | 0.398 µM (active)
COc1ccc(OC2C=CC(C#Cc3ccccc3)OC2CO)cc1 (configuration not stated) | inactive |  | -79.3% [at 11.4 µM] | inactive |  | 3.98 µM (active)
Cc1cc(C)cc(/C=C/C2OCC(O)C2Oc2ccc(C3CCCC3)cc2)c1 (configuration not stated) | inactive |  | -62.6% [at 11.4 µM] and -33.3% [at 11.4 µM] | inactive | inactive | 3.16 µM (active)
C=CCOC(=O)C(C(C)=O)C(NC(=O)OC)c1cccc(C(F)(F)F)c1 (configuration not stated) | inactive |  | -104% [at 11.4 µM] | inactive | 0.1 µM (active) | 1.58 µM (active)
COc1ccc(/C=C/N(CCc2ccc(OC)c(OC)c2)C(C)=O)cc1 | 3.16 µM (active) |  | -88.6% [at 11.4 µM] | inactive | 0.794 µM (active) | 2 µM (active)
COc1ccc(OC2C=CC(c3ccccc3)OC2CO)c(C(C)(C)C)c1 (configuration not stated) | 3.16 µM (active) |  | -79.5% [at 11.4 µM] | inactive | 3.16 µM (active) | 0.794 µM (active)
COc1ccc(OCC2CN3C(CCC(C)C3c3ccc(Br)cc3)C(=O)O2)cc1 (configuration not stated) | inactive |  | -46.6% [at 11.4 µM] and -70% [at 11.4 µM] | inactive | inactive | 3.98 µM (active)
CC(=O)c1ccc(C2C=CC(Oc3ccc(F)cc3C)C(CO)O2)cc1 (configuration not stated) | inactive |  | -76.9% [at 11.4 µM] | inactive |  | 3.16 µM (active)
CC(=O)c1ccc(OC2C(O)COC2/C=C/c2ccc(Cl)cc2)cc1 (configuration not stated) | inactive | -27.7% [at 11.4 µM] | -50% [at 11.4 µM] | inactive |  | 
COC(=O)NC(c1cccc(C)c1)[C@]1(C(C)=O)CCOC1=O (some centres not stated) | 3.16 µM (active) |  | -88.5% [at 11.4 µM] | inactive |  | 0.0316 µM (active)
CCCCC#CC1C=CC(OC(C)=O)C(COC(C)=O)O1 (configuration not stated) | inactive |  | -63.9% [at 11.4 µM] | inactive |  | 2.51 µM (active)
COc1ccc(OC2C=CC(C#Cc3ccc(Br)cc3)OC2CO)c(C(C)(C)C)c1 (configuration not stated) | 3.16 µM (active) |  | -84.8% [at 11.4 µM] | inactive |  | 3.98 µM (active)
COc1ccc(/C=C/C(=O)c2ccc(OC)cc2O)cc1 | inactive |  | -92.3% [at 11.4 µM] | inactive |  | 3.16 µM (active)
C=CCCC/C=C(/C)C(OCc1ccc(OC)cc1)C(CC/C=C(\C)C(N)=O)OC (configuration not stated) | inactive |  | -96.8% [at 11.4 µM] |  |  | 3.98 µM (active)
COC(=O)C1=C(C)N(Cc2ccccc2)[C@]23O[C@](C(=O)OC)(C(=O)N2C1c1ccccc1)C(c1ccccc1)C3C(=O)c1ccccc1 (some centres not stated) | inactive | -26.7% [at 11.4 µM] | -32.3% [at 11.4 µM] | inactive | inactive | 
CC(=O)OCC1OC(c2cc(C)cc(C)c2)C=CC1OC(C)=O (configuration not stated) | inactive |  | -86.4% [at 11.4 µM] | inactive |  | 3.16 µM (active)
CCCCCCCC#Cc1ccccc1/C=N/S(=O)c1ccc(C)cc1 (configuration not stated) | inactive |  | -65.3% [at 11.4 µM] | inactive | inactive | 3.98 µM (active)
COC(=O)NC(CC(C)=O)c1ccc2c(c1)OCO2 (configuration not stated) | inactive |  | -67.3% [at 11.4 µM] | inactive | inactive | 3.98 µM (active)
COC(=O)N(/C=C/c1ccc(OC)cc1)CCc1ccc(OC)c(OC)c1 | 3.16 µM (active) |  | -93.3% [at 11.4 µM] | inactive | 3.98 µM (active) | 3.98 µM (active)
COC(=O)C1=C(C)N(Cc2ccccc2)C2=C3C(=O)OCCC3[C@@](O)(C(=O)OC)C(=O)N2C1c1ccccc1 (some centres not stated) | inactive |  | -61.3% [at 11.4 µM] | inactive | inactive | 3.98 µM (active)

SMILES | Potency [1] | activity change, negative = inhibition [2] | activity change, positive = activation [3] | Potency [4] | Potency [5] | Potency [2]
CCOC(=O)OCC1OC(C#Cc2ccc(F)cc2F)C=CC1OC(=O)OCC (configuration not stated) | inactive |  | -75.6% [at 11.4 µM] | inactive | inactive | 3.16 µM (active)
C=CCOC(=O)/C=C/NC(=O)/C=C/C=C/CCCCCCCC(C)O (configuration not stated) | 3.98 µM (active) and 2.51 µM (active) |  | -72.9% [at 11.4 µM] and -68.1% [at 11.4 µM] | inactive | inactive | 3.16 µM (active) and 3.98 µM (active)
CC1CCC2C(=O)N3C(CCC(C)[C@@H]3c3cccc(N4CCOCC4)c3)C(=O)N2C1c1cccc(N2CCOCC2)c1 (some centres not stated) | inactive |  | -62.4% [at 11.4 µM] | inactive | inactive | 3.98 µM (active)
CC(=O)c1ccc(OC2C=CC(C#Cc3ccc(Br)cc3)OC2CO)cc1 (configuration not stated) | inactive |  | -77.6% [at 11.4 µM] | inactive |  | 3.16 µM (active)
CCCCCCC(=O)Cc1cc(OC)c(OC)cc1/C=C(/C(C)=O)C(=O)OC | inactive |  | -68.2% [at 11.4 µM] | inactive | 2 µM (active) | 3.98 µM (active)
CCCCC1CN2C(CCC(C)C2c2ccc(Br)cc2)C(=O)O1 (configuration not stated) | inactive |  | -38.2% [at 11.4 µM] and -43.4% [at 11.4 µM] and -62.6% [at 11.4 µM] | inactive | 1.26 µM (active) | 3.98 µM (active)
COc1ccc(/C=C/NC(=O)Cc2ccc(OC)c(OC)c2)cc1 | inactive |  | -57.1% [at 11.4 µM] and -101% [at 11.4 µM] | inactive | inactive | 3.16 µM (active)
COc1ccc(/C=C/NC(=O)c2ccc(OC)cc2)cc1 | inactive |  | -68.6% [at 11.4 µM] | inactive |  | 3.16 µM (active)
CCC(=O)[C@]12O[C@@]3(C4C(=O)OCCC41)N(Cc1ccccc1)C(C)=C(C(=O)OC)C(c1ccccc1)N3C2=O (some centres not stated) | inactive |  | -106% [at 11.4 µM] | inactive | inactive | 1.26 µM (active)
CC1(C)OC(C(O)(c2ccccc2)c2ccccc2)C(C(O)(c2ccccc2)c2ccccc2)O1 (configuration not stated) | inactive |  | -63.1% [at 11.4 µM] | inactive |  | 2.51 µM (active)
COC(=O)C1=C(C)N(Cc2ccccc2)C2=C(C(=O)c3ccccc3)C(c3ccccc3)[C@@](O)(C(=O)OC)C(=O)N2C1c1ccccc1 (some centres not stated) | inactive | -22.8% [at 11.4 µM] | -54.4% [at 11.4 µM] | inactive | inactive | 
CC(=O)OCC1OC(C#Cc2ccccc2Cl)C=CC1OC(C)=O (configuration not stated) | inactive |  | -76.5% [at 11.4 µM] | inactive |  | 3.98 µM (active)
CCOC(=O)OCC1OC(c2cc(C)cc(C)c2)C=CC1OC(=O)OCC (configuration not stated) | inactive |  | -69.3% [at 11.4 µM] | inactive |  | 3.98 µM (active)
Cc1cc2c(nc1C)CCCN2C[C@H](O)CN1CCCc2nc(-c3ccc(Br)cc3)ccc21 | 2.51 µM (active) |  | -65% [at 11.4 µM] and -47.8% [at 11.4 µM] | 3.16 µM (active) |  | 3.98 µM (active)
CCOC(=O)OCC1OC(CCc2ccccc2)CCC1Oc1ccc(OC)cc1 (configuration not stated) | inactive |  | -68.7% [at 11.4 µM] | inactive |  | 3.98 µM (active)
COc1ccc(/C=C/N(CCc2ccc(OC)c(OC)c2)C(=O)c2ccccn2)cc1 | inactive |  | -97.7% [at 11.4 µM] | inactive | inactive | 3.98 µM (active)
CC(=O)OCC1OC(C#CCCCc2ccccc2)C=CC1OC(C)=O (configuration not stated) | inactive |  | -71.4% [at 11.4 µM] and -59.5% [at 11.4 µM] | 3.98 µM (active) and 3.16 µM (active) | inactive | 3.98 µM (active)
COC(=O)NC(/C(C(=O)OC)=C(\C)NCc1ccccc1)c1ccc(F)cc1 (configuration not stated) | 2.51 µM (active) |  | -71.8% [at 11.4 µM] | 1 µM (active) | 0.251 µM (active) | 3.16 µM (active)
CC#CCOCC/C=C1/c2ccccc2C(OC)C1C (configuration not stated) | inactive |  | -90.8% [at 11.4 µM] | inactive | 1 µM (active) | 3.98 µM (active)
CCCCCCC#CC1C=CC(OC(=O)OCC)C(COC(=O)OCC)O1 (configuration not stated) | inactive |  | -78% [at 11.4 µM] | inactive | 2 µM (active) | 3.98 µM (active)
CC(=O)OCC1OC(C#Cc2ccccc2)C=CC1OC(C)=O (configuration not stated) | inactive |  | -91.5% [at 11.4 µM] and -31.7% [at 11.4 µM] | inactive | inactive | 3.98 µM (active)
